The list is not random: actives were taken first. Their share in the collection is about 11%.
HEK293 tox: kills HEK 293 cells; HEK 293 viability, ATP luminescence (CellTiter-Glo), 48-72 h; Potency, µM (highest dose often 115 µM), for inactives: at the top dose activity change, negative = cytotoxicity, actives largely listed as inhibitors; hit rate 6.6% among 94,000; AID 1345083; note: nearly all actives have a fitted effect of over 60% in size
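CellTiter-Glo luminescence (cellular ATP) was read after 48 or 72 hr of compound exposure at 37 degree Celsius. Cells were HEK 293 plated at 250 cells/well.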
3T3 cytotox: cytotoxic compounds in NIH 3T3 cells; Potency, µM (top dose mostly 96.7 µM), without a hit: top-dose activity change, negative = cytotoxicity, usual class: inhibitors; NIH 3T3 viability, CellTiter-Glo ATP luminescence, 48-72 h; hit rate 4.3% among 94,000; AID 1345082; note: nearly all actives have a fitted effect of over 55% in size
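Cells were seeded at 400 per well, treated with pin-transferred compound, and kept 48 or 72 hr at 37 °C before CellTiter-Glo addition and luminescence imaging of cellular ATP.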
Luciferase inh: Photinus pyralis luciferase inhibition; P08659; purified P. pyralis luciferase, luminescence, biochemical; Potency, µM (doses to about 115 µM), usual class: inhibitors; hit rate 2.5% among 76,000; AID 1347043; note: nearly all actives have a fitted effect of over 65% in size
Target sequence (P08659 whole entry, looked up): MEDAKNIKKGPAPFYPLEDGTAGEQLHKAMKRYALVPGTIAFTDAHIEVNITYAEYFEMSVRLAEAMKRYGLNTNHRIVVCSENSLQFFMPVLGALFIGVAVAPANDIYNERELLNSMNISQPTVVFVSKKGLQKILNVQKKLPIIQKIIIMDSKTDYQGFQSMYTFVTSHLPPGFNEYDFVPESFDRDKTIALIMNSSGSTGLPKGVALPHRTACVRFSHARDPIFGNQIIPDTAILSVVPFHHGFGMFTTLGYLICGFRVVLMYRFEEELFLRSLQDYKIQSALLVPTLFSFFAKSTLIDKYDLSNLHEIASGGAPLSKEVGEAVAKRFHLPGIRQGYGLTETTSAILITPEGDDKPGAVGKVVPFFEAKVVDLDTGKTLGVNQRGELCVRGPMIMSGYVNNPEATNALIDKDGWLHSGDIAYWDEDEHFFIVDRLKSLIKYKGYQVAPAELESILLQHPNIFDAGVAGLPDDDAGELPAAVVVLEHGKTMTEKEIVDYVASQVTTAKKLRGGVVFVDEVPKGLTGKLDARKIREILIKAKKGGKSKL
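Inhibitors were tested against purified firefly luciferase in a biochemical, low-substrate format (both substrates at 10uM) and luminescence measured with a CCD imager.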
NPR1 antag: blocks ANP-stimulated signaling of human Npr1 receptor; AID 1347048; HEK293 hNpr1 GloSensor cGMP, ANP-stimulated luminescence; hit rate 1.6% among 76,000; Potency, µM (top dose mostly 46.3 µM), for inactives: at the highest dose activity change, negative = inhibition, most hits filed as inhibitors; calls by dose curve; note: nearly all actives have a fitted effect of over 60% in size
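HEK293 cells stably expressing human Npr1 and cGMP GloSensor pGS-40F, loaded 2 h with 2% GloSensor reagent, given compound 30 min at room temperature. Luminescence read before and 20 min after 0.1 nM hNppA.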
* marks the source's active call; other numbers are inactive results; i = inactive; ? = inconclusive; / = not tested or not shown; ! = a repeat was not active; [ ] = remark or other dose. Unless noted, calls come from the whole dose curve; as a rule, active = well fitted curve in the direction sought with a large enough effect; inconclusive = small, poorly fitted or top-dose-only effect, or another doubt; inactive = no such curve, though single readings can be large; an effect the other way counts as inactive or inconclusive. % is set by controls: 0 for no effect and ±100 for the full control effect; potency is the fitted concentration of half-maximal effect.

SMILES	HEK293 tox	3T3 cytotox	Luciferase inh	NPR1 antag
CC1CCCN1C(=O)c1cc(-c2cnn(C(C)C)c2)nc2cc(F)ccc12 (stereo not drawn)	-24%	?	?	-6%
O=C1[C@@H]2C[C@@H](CN2Cc2ccccc2)Oc2ccccc2N1Cc1ccccc1	63µM*	?	i	-22%[70.6 µM]
Cc1noc2c(NCCN(C)C)cc(-c3ccc(Cl)cc3)nc12	45µM*	25µM*	i	2%[70.6 µM]
COCC[C@]1(O)CCN(Cc2cc(F)ccc2-n2cccn2)C[C@H]1C	?	2%	i	-14%
O=C(Nc1ccc(Cl)cc1)NC1CCN(c2nccc(Nc3ccccc3F)n2)CC1	35µM*	40µM*	/	/
COCC(=O)NC[C@@H]1C=C(C)[C@H](Cc2nc3ccccc3[nH]2)C[C@H]1C(C)C	?	?	i	-22%[70.6 µM]
CN1CCc2c([nH]c3ccccc23)C12CCN(C(=O)c1ccnn1C)CC2	2%	-13%	i	0%
CCn1cc(-c2ccc(Cl)cc2)cc1C(=O)N1CCN(C(C)C)CC1	?	40µM*	i	-9%
O=C1NC2(CCN(Cc3cccnc3)CC2)COc2ccccc21	?	-1%[138 µM]	i	-5%[70.6 µM]
COc1ccc(-c2cn3c(n2)CO[C@@H](CNCc2ccc(OC(F)(F)F)cc2)C3)cc1	45µM*	?	?	?
CC(C)C[C@@H]1N[C@H](C(=O)N2CCOCC2)Cc2cn(CC3CC3)c3cccc1c23	89µM*	?	i	-14%[70.6 µM]
COCC(=O)N[C@@H]1C=C[C@@H](c2c(C)nn(-c3ccc(C(C)(C)C)cc3)c2C)C1	40µM*	22µM*	?	-27%[70.6 µM]
CNC(=O)[C@H]1C[C@H](Oc2ccccc2)CN1C(=O)CCc1ccccc1	-7%	-14%	?	-16%
O=C([C@@H]1C[C@H](F)CN1S(=O)(=O)c1ccc(C(F)(F)F)cc1)N1CCCCC1	1%	-6%	i	-3%
CN1C(=O)[C@@H]2C[C@@H](CN2Cc2ccc(Cl)cc2)Oc2ccccc21	?	?	i	-13%[70.6 µM]
O=C(NCc1cccc(F)c1)C1CCN(C(=O)c2ncn3c2COC(c2ccccc2)C3)CC1 (stereo not drawn)	?	-18%	5µM*	-5%
c1cncc(Nc2cc3c(cn2)CN(Cc2ccsc2)CCN3)c1	?	?	20µM*	-4%[70.6 µM]
Cn1cc(CN2Cc3ccc(C(=O)Nc4ccc(F)cc4)cc3OCC2=O)cn1	?	-25%[138 µM]	i	-5%[70.6 µM]
Cc1noc(C)c1-c1cc2c(cc(C)n2CCN(C)C)c(-c2cccc(O)c2)n1	56µM*	?	i	-12%[70.6 µM]
O=C(NCc1ccc2c(c1)OCO2)c1nc(-c2ccc(Cl)cc2Cl)c2ccccn12	32µM*	?	i	4%
COc1ccc(-c2cn3cc(C(=O)N4CCCCC4)nc3c(=O)n2CC2CC2)cc1	?	?	i	5%
CCC(=O)N1Cc2ccccc2CC2(CCCN(C)C2)C1 (stereo not drawn)	79µM*	?	/	/
Cc1cc(C)cc(-c2ccc(CN3CCCC(NC(=O)Cc4ccccn4)C3)cc2)c1 (stereo not drawn)	?	35µM*	/	/
CCN1C(=O)C2(CCN(S(=O)(=O)Cc3ccc(Cl)cc3)CC2)c2ccccc21	35µM*	25µM*	i	-12%
CN1C[C@@H](NC(=O)c2ccccc2)C[C@H]1c1nc(-c2ccc3c(c2)OCO3)no1	79µM*	?	i	-5%[70.6 µM]
SMILES	HEK293 tox	3T3 cytotox	Luciferase inh	NPR1 antag
CC1(COc2ccc3[nH]ccc3c2)COc2ccc(C(=O)Nc3cccnc3)cc2N1 (stereo not drawn)	100µM*	89µM*	i	?
Cc1nc(CN2Cc3nc(-c4cccc(C(F)(F)F)c4)ccc3OCC2=O)cs1	100µM*	79µM*	i	-2%[70.6 µM]
COc1ccc(CO[C@H]2COCCN(c3nc4ccccc4s3)C2)cc1	100µM*	?	?	-5%[70.6 µM]
COc1ccc(-c2noc([C@@H]3Cc4nc[nH]c4CN3Cc3ccc(NC(C)=O)cc3)n2)cc1	-7%	-22%	35µM*	1%
COc1cc(CN(C)C(=O)c2c(C)noc2-c2cccc(F)c2)cc(OC)c1OC	45µM*	?	i	1%
C=CCCC(CN1CCOCC1)Oc1ccc2cccc(OC)c2n1 (stereo not drawn)	?	-10%	i	-14%
COC1CN(c2cccc(F)c2)C12CCN(C(=O)CC1CCCCC1)CC2 (stereo not drawn)	45µM*	?	i	-2%
CC(C)CN1CC[C@H](c2nc3ccccc3n2C)C1	?	-24%[230 µM]	22µM*	0%[70.6 µM]
CC(C)C(=O)N1CCC(CCOc2ccccc2)C1 (stereo not drawn)	-30%	-30%	i	2%
C1=C(c2nc(-c3cccc4[nH]ncc34)cc3c2ccn3Cc2cccnc2)CCOC1	89µM*	?	i	-20%[70.6 µM]
O=C(NCc1ccc2c(c1)OCO2)C1COC2(CCCCC2)N1C(=O)Cc1cccs1 (stereo not drawn)	?	-28%	i	-2%
Cc1noc(C)c1-c1cc2c(cc(C)n2CCN(C)C)c(-c2ccc(CO)cc2)n1	79µM*	?	i	-21%[70.6 µM]
Cn1nc(C(=O)N2CCC3(CC2)N=C(c2ccccc2)NO3)c2ccccc21	?	-3%	35µM*	-4%
COc1ccccc1CNC(=O)C1CCCN(c2nccc(Nc3ccccc3OC)n2)C1 (stereo not drawn)	?	35µM*	/	/
COc1cccc(CN2CC[C@H](c3nc4cc(Cl)ccc4o3)C2)c1	?	89µM*	?	-1%[70.6 µM]
CN(C)C[C@H]1O[C@H](Cc2cc(-c3ccc(F)cc3)on2)CC[C@@H]1O	-29%[172 µM]	-30%[138 µM]	i	-18%[70.6 µM]
O=C(N1CCC(Cc2nc(-c3ccc(F)cc3)no2)CC1)C1(c2ccccc2)CC1	?	?	i	?
CCOC(=O)C1=CN(CC(=O)Nc2ccc(C)cc2)S(=O)(=O)N=C1C	?	-14%	i	6%
NC(=O)Cc1c[nH]c2ncc(-c3ccc4c(c3)OCO4)cc12	-11%[172 µM]	45µM*	63µM*	-4%[70.6 µM]
Cc1noc(C)c1-c1cc2c(cc(C)n2CCN(C)C)c(-c2cccnc2)n1	71µM*	?	i	-13%[70.6 µM]
O=C1Nc2ccccc2CC12CCN(Cc1ccncc1)CC2	-27%	-22%	/	/
N#Cc1cccc(C(=O)NC2CCN(c3cc(-c4cccs4)[nH]n3)CC2)c1	?	?	i	-20%
O=C(NC1CCCc2c1[nH]c1ccccc21)c1cccnc1 (stereo not drawn)	?	-20%	i	1%
O=C(NCc1ccc(F)cc1)C1CCN(c2cc(C(F)(F)F)ncn2)CC1	?	?	i	?
